Test results reported in PubChem BioAssay (NCATS).
“And” between values parts separate entries of the source, which are not always exact repeats. Equal entries are not always repeated. Records with an inconclusive call do not appear. Entries that show only a call come without a potency. The source made the active and inactive calls. The call rests on the fitted dose curve; in most records, active means well fitted curve in the direction sought with a large enough effect; inconclusive means small, poorly fitted or top-dose-only effect, or another doubt; inactive means no such curve, though single readings can be large; an effect the other way counts as inactive or inconclusive.

Experiment: qHTS of pediatric cancer cell lines to identify multiple opportunities for drug repurposing: Primary screen for Rh30 cells (AID 1347107); further: nearly all actives have a fitted effect of over 75% in size
Settings: Rh30 rhabdomyosarcoma viability, CellTiter-Glo luminescence, 48 h; series mostly up to 46 µM
Procedure, shortened: (§1)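 Cells (500-1,000/well) in growth media were settled 5 h at 37 degrees C, then given compounds for 48 h. Viability was read as CellTiter-Glo luminescence. Primary runs used MIPE at 11 points (0.78 nM-46 µM) and NPC at 8 points (0.59 nM-46 µM); follow-ups used 11 points.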

Row | Compound | Potency
1 | CC(C(=O)O)c1ccc2c(c1)CC(=O)c1ccccc1S2 (stereo unspecified) | inactive
2 | C[C@@H]1C[C@H]2[C@@H]3CCC4=CC(=O)C=C[C@]4(C)[C@@]3(Cl)[C@@H](O)C[C@]2(C)[C@@]1(OC(=O)c1ccco1)C(=O)CCl | inactive
3 | O=NN(CCCl)C(=O)NC1CCCCC1 | inactive
4 | Nc1[nH]c(=O)ncc1F | inactive
5 | COc1ccc(C(=O)CC(=O)c2ccc(C(C)(C)C)cc2)cc1 | inactive
6 | Cc1cccc(N(C)C(=S)Oc2ccc3ccccc3c2)c1 | inactive

Experiment: qHTS of pediatric cancer cell lines to identify multiple opportunities for drug repurposing: Primary screen for Rh41 cells (AID 1347108); further: nearly all actives have a fitted effect of over 70% in size; further: potency means the concentration at half of the fitted maximal effect
Settings: Rh41 rhabdomyosarcoma viability, CellTiter-Glo luminescence, 48 h; series mostly up to 46 µM
Procedure, shortened: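 Quantitative HTS format: each compound titrated (MIPE 11 points from 0.78 nM, NPC 8 points from 0.59 nM) onto cells plated 5 hours earlier. After 48 h at 37 degrees C, CellTiter-Glo luminescence was recorded.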

Row | Compound | Potency
7 | COc1ccc(-c2ccc3cc(C(=O)O)ccc3c2)cc1C12CC3CC(CC(C3)C1)C2 | inactive
8 | OC(Cn1cncn1)(Cn1cncn1)c1ccc(F)cc1F | inactive
9 | CCN1CCCC1CNC(=O)c1cc(S(N)(=O)=O)ccc1OC (stereo unspecified) | inactive
10 | CCn1cc(C(=O)O)c(=O)c2cc(F)c(N3CCNCC3)nc21 | inactive
11 | CO[C@@H]1[C@@H](OC(N)=O)[C@@H](O)[C@H](Oc2ccc3c(O)c(NC(=O)c4ccc(O)c(CC=C(C)C)c4)c(=O)oc3c2C)OC1(C)C | inactive
12 | COc1cc(NS(=O)(=O)c2ccc(N)cc2)nc(OC)n1 | inactive
13 | O=S(=O)(O)CCS | inactive
14 | COc1cccc(N(C)C(=S)Oc2ccc3c(c2)CCCC3)n1 | inactive
15 | CC(C)(C#N)c1cc(Cn2cncn2)cc(C(C)(C)C#N)c1 | inactive
16 | N[C@@H](C(=O)N[C@@H]1C(=O)N2C(C(=O)O)=C(Cl)CS[C@H]12)c1ccccc1 | inactive
17 | CN(C)CCc1c[nH]c2ccc(C[C@H]3COC(=O)N3)cc12 | inactive
18 | CCN(CC)CCn1c(=O)c(Cc2ccc(OC)cc2)nc2ccccc21 | inactive
19 | COc1cc([C@@H]2c3cc4c(cc3[C@H](O)[C@H]3COC(=O)[C@H]23)OCO4)cc(OC)c1OC | inactive
20 | CCOC(=O)c1ccc(C#Cc2ccc3c(c2)C(C)(C)CCS3)nc1 | inactive
21 | Nc1nc(F)nc2c1ncn2[C@@H]1O[C@H](CO)[C@@H](O)[C@@H]1O | 1.48 µM (active)
22 | Nc1nc(N)nc(-c2cc(Cl)ccc2Cl)n1 | inactive
23 | NC(=O)c1cccnc1 | inactive
24 | CC(C)OC(=O)C(C(=O)OC(C)C)=C1SC=CS1 | inactive
25 | CC(C)C[C@H](NC(=O)[C@H](CCc1ccccc1)NC(=O)CN1CCOCC1)C(=O)N[C@@H](Cc1ccccc1)C(=O)N[C@@H](CC(C)C)C(=O)[C@@]1(C)CO1 | 23.7 nM (active) and 46.9 nM (active)
26 | COCCCOc1cc(C[C@@H](C[C@H](N)[C@@H](O)C[C@H](C(=O)NCC(C)(C)C(N)=O)C(C)C)C(C)C)ccc1OC | inactive
27 | CC(C(=O)O)c1ccc2c(c1)CC(=O)c1ccccc1S2 (stereo unspecified) | inactive
28 | O=C(O)c1cc(=O)[nH]c(=O)[nH]1 | inactive
29 | CCOCC(O)COc1ccc(NC(=O)CC[S+](C)C)cc1 (stereo unspecified) | inactive
30 | O=NN(CCCl)C(=O)NC1CCCCC1 | inactive
31 | Nc1[nH]c(=O)ncc1F | inactive
32 | Cc1cccc(N(C)C(=S)Oc2ccc3ccccc3c2)c1 | inactive
33 | CC(C)C1CCC(C(=O)N[C@H](Cc2ccccc2)C(=O)O)CC1 (stereo partly specified) | inactive

Experiment: qHTS of pediatric cancer cell lines to identify multiple opportunities for drug repurposing: Confirmatory screen for NB1643 cells (AID 1347109); further: nearly all actives have a fitted effect of over 45% in size; further: potency means the concentration at half of the fitted maximal effect
Settings: NB1643 neuroblastoma cell viability; series mostly up to 45.9 µM
Procedure, shortened: as §1

Row | Compound | Potency
34 | COc1ccc(-c2ccc3cc(C(=O)O)ccc3c2)cc1C12CC3CC(CC(C3)C1)C2 | 9270 nM (active)
35 | CC(C)NCC(O)c1ccc(NS(C)(=O)=O)cc1 (stereo unspecified) | inactive
36 | COc1cc2c(Nc3ccc(Br)cc3F)ncnc2cc1OCC1CCN(C)CC1 | inactive
37 | CCCCOc1ccc(CC(=O)NO)cc1 | inactive
38 | CC(C)(C)C(=O)OCOP(=O)(COCCn1cnc2c(N)ncnc21)OCOC(=O)C(C)(C)C | 8270 nM (active)
39 | CC(C)(C#N)c1cc(Cn2cncn2)cc(C(C)(C)C#N)c1 | inactive
40 | COc1cc([C@@H]2c3cc4c(cc3[C@H](O)[C@H]3COC(=O)[C@H]23)OCO4)cc(OC)c1OC | 32.9 nM (active)
41 | CCOC(=O)c1ccc(C#Cc2ccc3c(c2)C(C)(C)CCS3)nc1 | inactive
42 | Nc1nc(F)nc2c1ncn2[C@@H]1O[C@H](CO)[C@@H](O)[C@@H]1O | 465 nM (active)
43 | COC(=O)Nc1nc2ccc(S(=O)c3ccccc3)cc2[nH]1 (stereo unspecified) | 1850 nM (active)
44 | CCOC(=O)[C@H](CCc1ccccc1)N[C@H]1CS[C@H](c2cccs2)CN(CC(=O)O)C1=O | inactive
45 | COc1nc(N)nc2c1ncn2[C@@H]1O[C@H](CO)[C@@H](O)[C@@H]1O | inactive
46 | CC(C(=O)O)c1ccc2c(c1)CC(=O)c1ccccc1S2 (stereo unspecified) | inactive
47 | C[C@@H]1C[C@H]2[C@@H]3CCC4=CC(=O)C=C[C@]4(C)[C@@]3(Cl)[C@@H](O)C[C@]2(C)[C@@]1(OC(=O)c1ccco1)C(=O)CCl | 369 nM (active)
48 | O=NN(CCCl)C(=O)NC1CCCCC1 | inactive
49 | Nc1[nH]c(=O)ncc1F | inactive
50 | COc1ccc(C(=O)CC(=O)c2ccc(C(C)(C)C)cc2)cc1 | inactive
51 | Cc1cccc(N(C)C(=S)Oc2ccc3ccccc3c2)c1 | inactive
